PubChem BioAssay (Tox21)
Results filed as inconclusive are left out. Calls of active or inactive are those of the source. Unless noted, calls come from the whole dose curve.

How the values were obtained:
[1] = Nuclear factor erythroid 2-related factor 2/antioxidant responsive element (Nrf2/ARE) small molecule agonists: qHTS cell viability counter screen in human keratinocytes (AID 1919968; active = well fitted curve in the direction sought with a large enough effect in the repeat runs; an effect the other way counts as inactive or inconclusive; note: nearly all actives have a fitted effect of over 55% in size)
Procedure, shortened: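 In human HaCaT keratinocytes stably expressing an ARE-driven luciferase, compound exposure lasted 23 h at 37 C under 5% CO2. Viable cells are quantified with a protease-based fluorogenic reagent (CellTiter-Fluor) read 1 h after addition.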

[2] = Nuclear factor erythroid 2-related factor 2/antioxidant responsive element (Nrf2/ARE) small molecule agonists: luciferase reporter gene qHTS assay in human keratinocytes (AID 1919969); note: nearly all actives have a fitted effect of over 35% in size
[3] = biological target: Gonadotropin-releasing hormone receptor (Homo sapiens) (UniProt P30968); test: Human gonadotropin-releasing hormone receptor (GnRHR) small molecule agonists, calcium flux assay in GnRHR-HEK293 cells (AID 1920063); note: nearly all actives have a fitted effect of over 35% in size
Chain of Gonadotropin-releasing hormone receptor (Homo sapiens) (P30968 whole entry, looked up): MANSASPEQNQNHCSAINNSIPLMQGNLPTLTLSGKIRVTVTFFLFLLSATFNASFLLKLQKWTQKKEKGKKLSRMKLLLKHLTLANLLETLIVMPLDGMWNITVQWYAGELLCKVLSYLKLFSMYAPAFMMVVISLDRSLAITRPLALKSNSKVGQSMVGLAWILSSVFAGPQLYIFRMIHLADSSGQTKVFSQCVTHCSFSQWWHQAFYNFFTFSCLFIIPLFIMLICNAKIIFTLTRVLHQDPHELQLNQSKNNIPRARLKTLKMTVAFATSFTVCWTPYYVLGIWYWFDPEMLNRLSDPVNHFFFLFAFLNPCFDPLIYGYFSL
Procedure, shortened: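 Intracellular calcium rise is the read-out: engineered human GnRHR HEK293 cells, dye-loaded, are exposed to DMSO-dissolved compounds and fluorescence at Ex/Em 480/540 is tracked for 3 min.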

[4] = biological target: KiSS-1 receptor (Homo sapiens) (UniProt Q969F8); test: Human kisspeptin (KISS1R) small molecule agonists, calcium flux assay in KISS1R-HEK293 cells (AID 1920064; active = well fitted curve in the direction sought with a large enough effect in the repeat runs; an effect the other way counts as inactive or inconclusive)
Chain of KiSS-1 receptor (Homo sapiens) (Q969F8 whole entry, looked up): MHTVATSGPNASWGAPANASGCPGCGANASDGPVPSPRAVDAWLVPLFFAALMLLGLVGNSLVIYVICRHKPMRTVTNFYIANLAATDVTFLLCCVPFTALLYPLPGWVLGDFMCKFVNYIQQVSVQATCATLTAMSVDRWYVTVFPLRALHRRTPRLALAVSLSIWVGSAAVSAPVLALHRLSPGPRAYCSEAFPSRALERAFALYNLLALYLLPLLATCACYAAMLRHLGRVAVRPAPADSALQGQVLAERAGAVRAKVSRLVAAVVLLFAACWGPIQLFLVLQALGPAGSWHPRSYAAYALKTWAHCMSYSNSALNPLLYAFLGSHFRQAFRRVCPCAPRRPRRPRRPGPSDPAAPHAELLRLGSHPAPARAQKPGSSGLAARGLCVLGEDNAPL
Procedure, shortened: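 Concentration-response testing used 15 concentrations in triplicate on human KISS1R-expressing HEK293 cells. Calcium-dependent fluorescence (Ex/Em 480/540) was followed kinetically for 3 min after compound transfer.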

[5] = G protein-coupled receptor (GPCR) small molecule agonists, calcium flux assay: HEK293 wild type cell line counter screen (AID 1920065)
Procedure, shortened: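 Fluorescence intensity signals activation. After overnight (18 h) culture and a 1 h calcium dye load at 37 C, compounds are added by pin tool and the plate read at 480/540 nm for 3 min in 1 s steps.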

[6] = p53 small molecule agonists, cell-based qHTS assay with human liver microsomes: qHTS cell viability counter screen (AID 1963579); note: nearly all actives have a fitted effect of over 45% in size
Procedure, shortened: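 Seed p53RE-bla cells at 4,000 per well; incubate 5 h at 37 C; add compound, human liver microsomes and NADPH; incubate 16 h at 37 C; add CellTiter-Glo; after 30 min at room temperature, read luminescence.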

[7] = p53 small molecule agonists, cell-based qHTS assay with rat liver microsomes: qHTS cell viability counter screen (AID 1963580); note: nearly all actives have a fitted effect of over 45% in size
Procedure, shortened: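 Counter screen for cytotoxicity under metabolic activation: rat liver microsomes and NADPH, 0.5 mg/mL final each, added with compounds to p53RE-bla HCT-116 cells; 16 h at 37 C, then ATP luminescence read.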

[8] = p53 small molecule agonists, cell-based qHTS assay: qHTS cell viability counter screen (AID 1963581); note: nearly all actives have a fitted effect of over 45% in size
Procedure, shortened: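 Luminescence from CellTiter-Glo, reflecting ATP content, serves as the cytotoxicity measure; it is taken after the 2 h reporter substrate step in HCT-116 p53RE-bla cells dosed for 16 h at 37 C.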

[9] = biological target: 5-hydroxytryptamine receptor 2A (Homo sapiens) (UniProt P28223); test: 5-hydroxytryptamine receptor 2A (HTR2A) small molecule antagonists, cell-based qHTS assay (AID 1963586); note: nearly all actives have a fitted effect of over 45% in size
Chain of 5-hydroxytryptamine receptor 2A (Homo sapiens) (P28223 whole entry, looked up): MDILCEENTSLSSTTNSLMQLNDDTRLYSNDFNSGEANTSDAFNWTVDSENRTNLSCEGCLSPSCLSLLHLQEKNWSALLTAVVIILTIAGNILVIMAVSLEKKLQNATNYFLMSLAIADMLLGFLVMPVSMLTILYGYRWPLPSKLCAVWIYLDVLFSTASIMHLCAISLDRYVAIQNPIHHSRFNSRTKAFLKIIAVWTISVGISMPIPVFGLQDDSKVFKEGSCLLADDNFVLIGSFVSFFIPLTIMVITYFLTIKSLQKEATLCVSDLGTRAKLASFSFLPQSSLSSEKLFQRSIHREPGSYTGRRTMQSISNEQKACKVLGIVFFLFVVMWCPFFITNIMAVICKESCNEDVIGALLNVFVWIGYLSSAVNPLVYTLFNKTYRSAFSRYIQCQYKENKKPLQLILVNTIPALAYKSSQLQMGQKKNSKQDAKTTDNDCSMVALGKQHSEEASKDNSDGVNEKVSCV
Procedure, shortened: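 CHO cells stably expressing human HTR2A were plated for 18 h at 37 C, then loaded with calcium dye for 1 h. Compounds were preincubated 5 min at room temperature before DOI (4 nM solution) was added. Kinetic fluorescence was read for 3 min.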

[10] = biological target: 5-hydroxytryptamine receptor 2A (Homo sapiens) (UniProt P28223); test: 5-hydroxytryptamine receptor 2A (HTR2A) small molecule agonists, cell-based qHTS assay (AID 1963587); note: nearly all actives have a fitted effect of over 30% in size
Procedure, shortened: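 HTR2A-CHO cells, plated 18 h at 37 C/5% CO2, dye-loaded 1 h at 37 C; compounds in DMSO added by pin tool (agonist mode). Intracellular calcium flux read as kinetic fluorescence on FDSS over 2 min at 1 s intervals.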

[11] = biological target: Muscarinic acetylcholine receptor M1 (Homo sapiens) (UniProt P11229); test: Cholinergic receptor muscarinic 1 (CHRM1) small molecule antagonists, cell-based qHTS assay (AID 1963588); note: nearly all actives have a fitted effect of over 40% in size
Chain of Muscarinic acetylcholine receptor M1 (Homo sapiens) (P11229 whole entry, looked up): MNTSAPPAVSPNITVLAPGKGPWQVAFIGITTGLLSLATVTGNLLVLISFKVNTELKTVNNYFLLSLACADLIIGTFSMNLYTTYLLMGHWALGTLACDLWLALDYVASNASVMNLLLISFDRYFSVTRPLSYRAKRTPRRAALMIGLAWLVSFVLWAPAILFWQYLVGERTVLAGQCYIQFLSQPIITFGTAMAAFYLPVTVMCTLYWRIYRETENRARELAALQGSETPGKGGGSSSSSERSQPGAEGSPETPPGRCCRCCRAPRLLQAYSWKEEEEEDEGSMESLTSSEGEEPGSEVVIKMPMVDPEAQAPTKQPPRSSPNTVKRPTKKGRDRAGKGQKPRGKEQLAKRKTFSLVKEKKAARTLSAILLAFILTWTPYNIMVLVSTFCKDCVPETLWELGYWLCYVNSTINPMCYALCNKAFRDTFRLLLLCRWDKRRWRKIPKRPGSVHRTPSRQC
Procedure, shortened: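 Compounds were tested at 15 concentrations in three independent runs. Dye-loaded CHRM1-CHO cells were exposed 5 min at room temperature before stimulation by acetylcholine added at 50nM. Intracellular calcium was read kinetically on FDSS for 3 min.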

[12] = biological target: Muscarinic acetylcholine receptor M1 (Homo sapiens) (UniProt P11229); test: Cholinergic receptor muscarinic 1 (CHRM1) small molecule agonists, cell-based qHTS assay (AID 1963589); note: nearly all actives have a fitted effect of over 35% in size
Procedure, shortened: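 Fluorescent calcium dye reports M1 activation in stably transfected CHO cells. Compounds, 15 concentrations, added after 1 h dye loading at 37 C; kinetic reading at 1 sec intervals.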

[13] = cAMP Responsive Elements (CRE) small molecule agonists, cell-based qHTS assay (AID 1963590)
Procedure, shortened: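 Compound exposure lasted 3 h at 37 C/5% CO2 in CRE-bla HEK 293T cells grown in assay medium with 10% dialyzed FBS and 25 mM HEPES. Reporter signal came from LiveBLAzer B/G FRET substrate, 2 h, room temperature.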

[14] = cAMP Responsive Elements (CRE) small molecule antagonists, cell-based qHTS assay (AID 1963591; active = well fitted inhibition curve with a large enough effect in the signal ratio in the repeat runs, not every such curve was filed as active; the % refers to the signal ratio)
Procedure, shortened: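 Stimulation used NKH477 at a final 0.25 uM for 3 h in compound-treated CRE-bla HEK293T cells, seeded 18 h beforehand. Reporter activity was measured with LiveBLAzer B/G FRET substrate after 2 h at room temperature.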

[15] = biological target: Beta-2 adrenergic receptor (Homo sapiens) (UniProt P07550); test: Adrenergic beta2 receptor (ADRB2) small molecule antagonists, cell-based qHTS assay (AID 1963592); note: series mostly up to about 92 µM; nearly all actives have a fitted effect of over 50% in size
Chain of Beta-2 adrenergic receptor (Homo sapiens) (P07550 whole entry, looked up): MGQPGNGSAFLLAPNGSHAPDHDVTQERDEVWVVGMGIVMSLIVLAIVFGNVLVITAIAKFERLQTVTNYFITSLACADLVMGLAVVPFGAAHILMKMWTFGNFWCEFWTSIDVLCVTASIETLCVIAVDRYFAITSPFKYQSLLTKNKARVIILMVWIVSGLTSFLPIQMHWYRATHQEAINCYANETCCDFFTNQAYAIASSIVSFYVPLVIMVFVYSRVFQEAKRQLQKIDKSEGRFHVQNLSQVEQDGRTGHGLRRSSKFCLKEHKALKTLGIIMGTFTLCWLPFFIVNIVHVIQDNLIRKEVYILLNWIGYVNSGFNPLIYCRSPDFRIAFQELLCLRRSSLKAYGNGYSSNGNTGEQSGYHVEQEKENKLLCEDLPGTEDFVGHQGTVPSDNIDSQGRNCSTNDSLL
Procedure, shortened: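 Assay format: CHO-ADRB2 cells, 18-20hr seeding at 37C/5% CO2, then compound plus 1nM isoproterenol agonist mix for 0.5hr RT. Homogeneous time-resolved fluorescence cAMP detection after 1hr, expressed as 665/615 nm ratio.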

[16] = biological target: D(2) dopamine receptor (Homo sapiens) (UniProt P14416); test: Dopamine D2 receptor (DRD2) small molecule agonists, cell-based qHTS assay (AID 1963594); note: nearly all actives have a fitted effect of over 35% in size
Chain of D(2) dopamine receptor (Homo sapiens) (P14416 whole entry, looked up): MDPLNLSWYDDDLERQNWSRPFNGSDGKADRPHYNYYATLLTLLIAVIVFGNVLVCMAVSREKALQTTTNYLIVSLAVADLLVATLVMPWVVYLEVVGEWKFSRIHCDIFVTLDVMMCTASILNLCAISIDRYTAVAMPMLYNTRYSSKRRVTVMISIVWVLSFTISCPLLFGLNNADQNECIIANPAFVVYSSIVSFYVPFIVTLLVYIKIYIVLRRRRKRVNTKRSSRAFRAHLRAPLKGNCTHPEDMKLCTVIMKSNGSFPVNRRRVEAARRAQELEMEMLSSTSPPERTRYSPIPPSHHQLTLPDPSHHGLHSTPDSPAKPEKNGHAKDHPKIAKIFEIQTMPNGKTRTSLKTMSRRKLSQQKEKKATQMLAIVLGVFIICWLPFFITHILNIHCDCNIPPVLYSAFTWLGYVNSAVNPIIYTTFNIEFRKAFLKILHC
Procedure, shortened: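 HEK293 cells stably expressing DRD2 were cultured 24 h at 37 C, then given Ro20-1724 (0.1 mM final) and compounds for 10 min at room temperature. NKH477 (200nM) was then added for 30 min. cAMP was read by HTRF.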

[17] = biological target: D(2) dopamine receptor (Homo sapiens) (UniProt P14416); test: Dopamine D2 receptor (DRD2) small molecule antagonists, cell-based qHTS assay (AID 1963595; active = well fitted inhibition curve with a large enough effect in the signal ratio in the repeat runs, with a control signal flat; the % refers to the signal ratio)
Procedure, shortened: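 Antagonist mode in DRD2-HEK293 cells: after compound addition with 0.1 mM Ro20-1724, cells received quinpirole (12 nM) and NKH477 (200 nM) for 30 min at room temperature; HTRF cAMP read after 1 h detection.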

[18] = biological target: Beta-2 adrenergic receptor (Homo sapiens) (UniProt P07550); test: Adrenergic beta2 receptor (ADRB2) small molecule agonists, cell-based qHTS assay (AID 1963593);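 note: CHO cells stably overexpressing human ADRB2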
Procedure, shortened: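 CHO cells stably over-expressing ADRB2 were plated overnight at 37C, then dosed with compounds plus a stimulation mix containing 100uM IBMX and 25uM Ro-20-1724 for 0.5hr at room temperature. cAMP was measured by HTRF competition, 1hr.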
% is set by controls: 0 for no effect and ±100 for the full control effect.

OCCC1CCCCN1 (stereo unspecified)
inactive: Potency [1] | Potency [2] | Potency [3] | Potency [4] | Potency [5] | Potency [6] | Potency [7] | Potency [8] | Potency [9] | Potency [10] | Potency [11] | Potency [12] | Potency [13] | Potency [14] | Potency [15] | Potency [16] | Potency [17]

CCOc1ccc(NC(N)=O)cc1
inactive: Potency [1] | Potency [2] | Potency [3] | Potency [4] | Potency [5] | Potency [6] | Potency [7] | Potency [8] | Potency [9] | Potency [10] | Potency [11] | Potency [12] | Potency [13] | Potency [14] | Potency [15] | Potency [16] | Potency [17]

C=CCCCCCCCCCCCCCC
inactive: activity change, negative = cytotoxicity [1] 5.7% [at 19 µM] | activity, positive = activation [2] -0.484% [at 19 µM] | activity change [3] 0.565% [at 11.8 µM, stronger effect = higher value] | activation [4] -0.0025% [at 15.8 µM] | activation [5] 0.0173% [at 11.8 µM] | activity change, negative = cytotoxicity [6] 3.4% [at 13.5 µM] | activity change, negative = cytotoxicity [7] -3.36% [at 13.5 µM] | activity change, negative = cytotoxicity [8] -15.7% [at 13.5 µM] | activity, negative = inhibition [9] 4.99% [at 12.7 µM] | activation [10] 4.53% [at 15.9 µM] | activity, negative = inhibition [11] -25.1% [at 12.6 µM] | activation [12] -0.058% [at 15.8 µM] | activation [13] -0.128% [at 19 µM] | activity change, negative = inhibition [14] -3.11% [at 18.9 µM] | activity change, negative = inhibition [15] 8.54% [at 19 µM] | activation [16] -4.33% [at 19 µM] | activity change, negative = inhibition [17] -4.22% [at 18.9 µM]

CC(CCO)CCCC(C)(C)O (stereo unspecified)
inactive: Potency [1] | Potency [2] | Potency [3] | Potency [4] | Potency [5] | Potency [6] | Potency [7] | Potency [8] | Potency [9] | Potency [10] | Potency [11] | Potency [12] | Potency [13] | Potency [14] | Potency [15] | Potency [16] | Potency [17]

C=C(C)C(=O)OCCO
inactive: Potency [1] | Potency [2] | Potency [3] | Potency [4] | Potency [5] | Potency [6] | Potency [7] | Potency [8] | Potency [9] | Potency [10] | Potency [11] | Potency [12] | Potency [13] | Potency [14] | Potency [15] | Potency [16] | Potency [17]

Brc1cc(Br)c(Oc2cc(Br)c(Br)cc2Br)cc1Br
inactive: Potency [1] | Potency [2] | Potency [3] | Potency [4] | Potency [5] | Potency [6] | Potency [7] | Potency [8] | Potency [9] | Potency [10] | Potency [11] | Potency [12] | Potency [13] | Potency [14] | Potency [15] | Potency [16] | Potency [17]

CCCCN1C[C@H](O)[C@@H](O)[C@H](O)[C@H]1CO
inactive: Potency [1] | Potency [2] | Potency [3] | Potency [4] | Potency [5] | Potency [6] | Potency [7] | Potency [8] | Potency [9] | Potency [10] | Potency [11] | Potency [12] | Potency [13] | Potency [14] | Potency [15] | Potency [18] | Potency [17]

CCCNC(C)(C)COC(=O)c1ccccc1
inactive: Potency [1] | Potency [2] | Potency [3] | Potency [4] | Potency [5] | Potency [6] | Potency [7] | Potency [8] | Potency [9] | Potency [10] | Potency [11] | Potency [12] | Potency [13] | Potency [14] | Potency [15] | Potency [16] | Potency [17]
